Test results published in article PMC7819943, “Rice protein-binding microarrays: a tool to detect cis-acting elements near promoter regions in rice”.
Over roughly 35,000 sequences, “fluorescence intensity (a.u.)” has its median near 10,000; the highest 2% begin near 52,000. Many of the other results were omitted from the sample, so the highest values are more common in it than they were.

The sequences below were run against T1, OsWOX13 (Oryza sativa, UniProt Q5QMM3 1-267) (assay: protein-binding microarray (RPBM); PBS, 2% BSA, 51.3 ng/ul salmon testes DNA, 50 uM zinc acetate, 200 nM TF, 25 C, 1 h; high values mean tight binding). Details: protein: recombinant; tags: N-terminal polyhistidine and DsRed monomer fusion (pET32a); label: CyDye5-dUTP incorporated in the synthesized complementary strand; 3' TTTTT single-stranded linker to array surface; dsDNA, one strand shown.
T1 sequence: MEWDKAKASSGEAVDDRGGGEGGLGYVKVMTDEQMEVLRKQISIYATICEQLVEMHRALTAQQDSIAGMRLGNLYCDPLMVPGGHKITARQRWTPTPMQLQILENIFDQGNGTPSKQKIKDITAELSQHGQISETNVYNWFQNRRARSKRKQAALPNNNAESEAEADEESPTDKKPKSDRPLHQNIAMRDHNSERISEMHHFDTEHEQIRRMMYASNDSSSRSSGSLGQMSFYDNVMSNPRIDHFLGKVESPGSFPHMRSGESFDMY
Summary of the method: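 Per-feature fluorescence intensity (arbitrary units), read on an Axon 4000B scanner, is the binding signal. Transcription factors carrying an N-terminal polyhistidine tag and DsRed fusion were expressed in E. coli BL21-CodonPlus and purified on Ni–NTA. A custom Agilent array, made double-stranded by primer extension with Cy5-dUTP and blocked with 2% BSA, was incubated with 200 nM protein in PBS, 2% BSA, salmon testes DNA and 50 µM zinc acetate at 25 °C for 1 h and then washed.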

Row | Sequence | binding signal
1 | TGCCATTGTCAATCTCTCTGCTCTCCTCATGTAACTGATGCGGAGTCACCTAGTGCAG | 3180 fluorescence intensity (a.u.)
2 | TTATTAATTCCATAATCAGAACTTTGATGTGATATAACCTCGGAGTCACCTAGTGCAG | 9130 fluorescence intensity (a.u.)
3 | TCTAATTAGTAAACTGTAGTAGTGAGCAAATTGTACTAGACGGAGTCACCTAGTGCAG | 20900 fluorescence intensity (a.u.)
4 | CAGAATTGAGAGTTCACATATCCTCAGTGGTCAGAGTTCACGGAGTCACCTAGTGCAG | 6100 fluorescence intensity (a.u.)
5 | TAAGCCTAATTAGTCTATGATTAGCCATAAGTGCTACAGTCGGAGTCACCTAGTGCAG | 37800 fluorescence intensity (a.u.)
6 | TAAGTAATTAATTAATCAATCAATTAATCAATTATTATCCCGGAGTCACCTAGTGCAG | 52600 fluorescence intensity (a.u.)
7 | TCTCATTGACAAGCCAACAAACGCACAGTGTGACAAGCTCCGGAGTCACCTAGTGCAG | 3600 fluorescence intensity (a.u.)
8 | AAGATAGATAGATTCATCGCGATCGATCGAGCGGGAGGTACGGAGTCACCTAGTGCAG | 22500 fluorescence intensity (a.u.)
9 | CTAAATTGATTATACATGATTTAGAGTTAGTAGTTAGCTACGGAGTCACCTAGTGCAG | 59600 fluorescence intensity (a.u.)
10 | ACCGTGATTACGGTAATTGGAAATATAAAAGAGATGGGAGCGGAGTCACCTAGTGCAG | 56800 fluorescence intensity (a.u.)
11 | AAAATTAAATGCGATCAATCAGAGCCGTCCATATCTCTGCCGGAGTCACCTAGTGCAG | 33400 fluorescence intensity (a.u.)
12 | TGTGGCTAAATTTATCAATTGAATGGGCTAGAGGCACGCTCGGAGTCACCTAGTGCAG | 17400 fluorescence intensity (a.u.)
13 | AGAGATCGAGATTGACACACAACGTGGTTCACGCGTGCGCCGGAGTCACCTAGTGCAG | 23100 fluorescence intensity (a.u.)
14 | TTAATTGATTGATTGATTGATTAATCCGTTGTGAATCTAACGGAGTCACCTAGTGCAG | 61500 fluorescence intensity (a.u.)
15 | ATGATTGACAAGATGAATCAGCACGCTGTTGGAAAAGGGACGGAGTCACCTAGTGCAG | 55400 fluorescence intensity (a.u.)
16 | AATCATGGCGTAATTAGGCTTAAAAGATTCGTCTCGCAATCGGAGTCACCTAGTGCAG | 3620 fluorescence intensity (a.u.)
17 | GCTCTAATAATTGAATAATTTGATTTGTTTTATTTAAATCCGGAGTCACCTAGTGCAG | 30100 fluorescence intensity (a.u.)
18 | ATATAATTAAATGATTAATTAATTAGTACCGTTTTACTTGCGGAGTCACCTAGTGCAG | 65500 fluorescence intensity (a.u.)
19 | ATCTGATTGATACAGTACTTATTCACTGGAGTAGTATTTCCGGAGTCACCTAGTGCAG | 40800 fluorescence intensity (a.u.)
20 | AGTATAATTATGTTTAGAATGGATTAATTGTAATGTAAAGCGGAGTCACCTAGTGCAG | 38600 fluorescence intensity (a.u.)
21 | TATGGTTAATTATGTATTTATCGACAACGGGATGTTCGTACGGAGTCACCTAGTGCAG | 15000 fluorescence intensity (a.u.)

Row | Sequence | binding signal
22 | ATGATCAATCAGTAGATTATGCCCTGGTTATTCTTTATAACGGAGTCACCTAGTGCAG | 25400 fluorescence intensity (a.u.)
23 | CAACAGATTAATGACATGTCAACAGCTGCATGCTCTAGCTCGGAGTCACCTAGTGCAG | 14200 fluorescence intensity (a.u.)
24 | ACTATCGTAGGTAGCCAATCAATTTAACATTTCACTCAAGCGGAGTCACCTAGTGCAG | 3630 fluorescence intensity (a.u.)
25 | TGGCCAAATTCTGTCAATTGCATTTGATGGAGCTGGGCTTCGGAGTCACCTAGTGCAG | 11200 fluorescence intensity (a.u.)
26 | ATTATATATTTAATAAAATTAATTTGGTGTTGTATATTTACGGAGTCACCTAGTGCAG | 8780 fluorescence intensity (a.u.)
27 | TTTAAATTGTAATCCTACTTGAACTCTTCTTTATTTTCTTCGGAGTCACCTAGTGCAG | 6760 fluorescence intensity (a.u.)
28 | CATGATTAATCAAGTTAATTATTATACACTAAATATTGGACGGAGTCACCTAGTGCAG | 59600 fluorescence intensity (a.u.)
29 | TTCATTAATCACAGATTCAATTTGCTCCTATATATAATCCCGGAGTCACCTAGTGCAG | 12700 fluorescence intensity (a.u.)
30 | AGTAATTTTGGTACAATTAATAAATAAATCTGATACCTCACGGAGTCACCTAGTGCAG | 21200 fluorescence intensity (a.u.)
31 | TGTTGATTATAATTAAACACAACAAACAGACTCGAAGCAACGGAGTCACCTAGTGCAG | 48200 fluorescence intensity (a.u.)
32 | GTCATCATTGATTGATATGATTTTGTATGTGTGAGCAATGCGGAGTCACCTAGTGCAG | 59400 fluorescence intensity (a.u.)
33 | ATTTTGTGGTAATCTATACAAATTACTATATCCCCAATTGCGGAGTCACCTAGTGCAG | 4670 fluorescence intensity (a.u.)
34 | AGCAGCATAAATGCAATTAAATTTGTAGCAATCGAACATGCGGAGTCACCTAGTGCAG | 4680 fluorescence intensity (a.u.)
35 | TTAGTTTAATTAAATGTAACATTGAGTATATTTTGATAATCGGAGTCACCTAGTGCAG | 16700 fluorescence intensity (a.u.)
36 | CCTTCATTCATTTCCTAATCCCAATCCCACCCTCCATTTCCGGAGTCACCTAGTGCAG | 3570 fluorescence intensity (a.u.)
37 | CATTGATGACACAAAATAGTAGCAACTAAACAAACCAGAACGGAGTCACCTAGTGCAG | 6690 fluorescence intensity (a.u.)
38 | TTATAATTACTACATTATAATAAAAGTAAAATTGTATTTACGGAGTCACCTAGTGCAG | 12100 fluorescence intensity (a.u.)
39 | ACGGTGTGATTAATTACGTCGCGATCATGTTGTGCTAATCCGGAGTCACCTAGTGCAG | 32500 fluorescence intensity (a.u.)
40 | TTACACTGATTGATGCTCCACATGAACACCACATGCATTTCGGAGTCACCTAGTGCAG | 32600 fluorescence intensity (a.u.)
41 | GATAGATTAATATATGATATATCTTTTCACAAACATACAACGGAGTCACCTAGTGCAG | 10500 fluorescence intensity (a.u.)
42 | CTAAATTTGTAATTGTAATGTACTACTTTAATCCTTCGTACGGAGTCACCTAGTGCAG | 53100 fluorescence intensity (a.u.)
